# PubChem BioAssay AID1478 (National Center for Advancing Translational Sciences (NCATS), 2009)
# Several values for one entry are separate records, joined by “and”; a condition that tells them apart may be missing. Identical values can stand only once. The whole screen tested about 200,000 compounds, of which about 860 (0.43%) were called active. The full list was thinned out, with actives kept by preference. A number with no mark means an inactive call. Calls follow the shape of the dose curve; as a rule, active = well fitted inhibition curve with a large enough effect; inconclusive = small, poorly fitted or top-dose-only effect; inactive = flat fitted curve, though single readings scatter.
# Target: Cruzipain (Trypanosoma cruzi) (UniProt P25779)
# Experiment: qHTS Assay for Promiscuous and Specific Inhibitors of Cruzain (with detergent); also: nearly all actives have a fitted effect of over 40% in size
# Conditions: purified cruzain, Z-FR-AMC fluorescence, 0.01% Triton
# Protocol: Cruzain (3.4.22.51) is a cysteine protease from the tropical parasite Trypanosoma cruzi. Dual qHTS experiment was performed against the NCGC compound collection in order to 1) identify novel inhibitors of the enzyme and 2) profile the compound collection for promiscuous inhibitors operating via colloidal aggregation (by performing detergent-free and detergent-containing comparison screens). Cruzain was assayed by the use of fluorogenic coumarin-based substrate Z-FR-AMC: proteolytic cleavage releases AMC, whose fluorescence is measured at 360 nm excitation and 450 nm emission. Purified cruzain was supplied by the labs of Prof. James McKerrow and Brian Shoichet, UC San Francisco.
# This assay had 0.01% Triton X-100 concentration. See also releated assay "qHTS Assay for Promiscuous and Specific Inhibitors of Cruzain (without detergent)" with 0.00005% Triton X-100.
# See following references for additional details:
# Assay Provider: Shoichet, Brian; University of California, San Fancisco
# Screening Center PI: Austin, C.P.
# Screening Center: NIH Chemical Genomics Center [NCGC]
# Buffer: 100 mM Sodium Acetate, pH 5.5, 5 mM DTT, Triton X-100 concentration: 0.01%.
# Buffer in columns 3 and 4 as negative control (no enzyme).
# Substrate solution: 2 uM final concentration of Z-FR-AMC (catalog number I-1160, Bachem) dispensed throughout the plate.
# Enzyme: 1.5 nM Cruzain final concentration in columns 1, 2, 5-48. Column 1 is neutral (100% activity). Column 2 contained titration of covalent inhibitor K11777, starting concentration 1 mM, then 1:2 dilution in duplicate).
# Three uL of enzyme or buffer were dispensed to 1536-well Greiner black solid bottom plates. Compounds and controls (23 nL) were transferred via Kalypsys PinTool. The plates were incubated for 15 min at room temperature, and then 1 uL of substrate solution was added to start the reaction. The plates were immediately transferred to and read 4 times every 30 seconds for 2 min on ViewLux High-throughput CCD imager (Perkin-Elmer) using 360 nm excitation and 450 nm emission fluorescence protocol. The fluorescence intensity difference between the third and the first time points (time lapse of 60 seconds) was used to compute reaction progress.
# Potency is read from the fitted curve at half-maximal effect.
# Cruzipain (Trypanosoma cruzi), sequence (P25779 123-467 limits assumed): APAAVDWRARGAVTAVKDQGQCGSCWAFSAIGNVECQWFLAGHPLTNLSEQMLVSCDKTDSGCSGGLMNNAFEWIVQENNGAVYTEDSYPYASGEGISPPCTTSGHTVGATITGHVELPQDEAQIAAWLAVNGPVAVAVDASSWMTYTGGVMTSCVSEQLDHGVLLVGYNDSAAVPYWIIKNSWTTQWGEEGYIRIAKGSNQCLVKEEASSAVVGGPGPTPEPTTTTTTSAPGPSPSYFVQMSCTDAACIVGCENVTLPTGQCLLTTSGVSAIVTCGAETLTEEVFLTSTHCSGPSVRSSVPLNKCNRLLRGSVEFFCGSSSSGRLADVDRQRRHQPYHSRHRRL
Structure (SMILES),"max response, negative = inhibition",Potency
COC(=O)c1ccccc1NC(=O)c1cc(-c2ccccc2O)no1,-8.5%,–
CC(=O)c1ccc2c(ccc3ccccc32)c1,-9.87%,–
Cc1ccc2nc(/C(C#N)=C/c3ccc(-c4ccc(C(=O)OC(C)C)cc4)o3)[nH]c2c1,-3.11%,–
COc1ccc2c(Sc3ccc(C)cc3)c(C(=O)NC(C)c3ccccc3)[nH]c2c1 (stereo not given),-7.2%,–
CC(=O)CCC(=O)c1ccc2ccccc2c1,-3%,–
CCc1ccc(N(CC)C(=O)CCn2cnc3onc(-c4ccc(F)cc4)c3c2=O)cc1,-2.73%,–
Cc1ccccc1OCc1nc2c3cnn(-c4ccccc4F)c3ncn2n1,-0.812%,–
CC(=O)c1ccc(S(=O)(=O)N2CCC(Oc3ccc(-n4cnnn4)cc3)CC2)cc1,0.367%,–
Cc1nn(C(=O)c2c(F)cccc2F)c(C)c1S(=O)(=O)N1CCOCC1,0.43%,–
CCOc1ccc(C(NC(=O)c2cc(OC)c(OC)c(OC)c2)c2cc(Cl)c3cccnc3c2O)cc1 (stereo not given),1.88%,–
COC(=O)C(C)N(C#N)c1nc(C)nc(C)n1 (stereo not given),4.3%,–
COc1cccc(NC(=S)NCCCN2CCOCC2)c1,-2.47%,–
O=C(Nc1ccc(Br)cc1)c1ccc(Br)c(S(=O)(=O)NCc2ccccc2)c1,-3.54%,–
O=C(NCc1ccc2c(c1)CCN2C(=O)c1ccccc1)c1ccccc1,1.91%,–
Cc1ccc(C)c(Cn2c(CCCNC(=O)C3CCCCC3)nc3ccccc32)c1,-3.31%,–
c1ccc(Nc2nc(N3CCOCC3)c3ccccc3n2)cc1,–,14.1 µM (active)
Cc1cccc(NC(=O)/C(=C\c2ccco2)NC(=O)c2ccccc2)c1,-5.18%,–
Nc1cc(=O)nc(SCc2ccccc2)n1Cc1ccco1,-10.9%,–
O=C1OC(/C=C/c2ccccc2)=NC/1=C/c1ccco1,–,3.98 µM (active)
Cc1oc2ccc(O)c(CN3CCCCC3)c2c1C(=O)Nc1cccc(C(F)(F)F)c1,-4.76%,–
CCOC(=O)c1c(S(=O)(=O)NCC(=O)Nc2ccc(Cl)c(C(F)(F)F)c2)c(C)n(C)c1C,-11.4%,–
Cc1ccc(F)c(NC(=O)CCc2ccccc2)c1,2.16%,–
COc1cc(OC)c(N(C)C(=O)c2cc3c(=O)oc4ccccc4c3s2)cc1Cl,-0.489%,–

Structure (SMILES),"max response, negative = inhibition",Potency
CC(=O)Nc1ccc(NC(=O)C2CCCN(S(=O)(=O)c3ccc4c(c3)CCCC(=O)N4)C2)cc1 (stereo not given),-1.66%,–
CCOc1ccccc1NC(=O)CCn1cnnn1,2.1%,–
Cc1ccccc1CNC(=O)C(=O)NCC(c1cccs1)S(=O)(=O)c1cccs1 (stereo not given),-2.25%,–
C=CC(=O)c1ccc2ccccc2c1,–,3.98 µM (active)
O=C(CCOc1ccccc1)N(Cc1cccnc1)c1nc2ccc(Cl)cc2s1,-5.3%,–
Cc1cccc(CNC(=O)c2cnc3sc(N4CCCCC4)nn3c2=O)c1,3.23%,–
CCCn1c(-c2ccc(F)cc2)nc2c(NCC3CCCN3CC)nc(C)nc21 (stereo not given),-1.1%,–
Clc1ccccc1-c1cc(NCCN2CCOCC2)ncn1,0.682%,–
CC(=O)c1cccc(Nc2ccc3cc(S(=O)(=O)N4CCC(C)CC4)ccc3n2)c1,-2.76%,–
c1ccc(-c2nnc(SCc3nc4ccccc4[nH]3)o2)cc1,–,25.1 µM (active)
O=C(NCc1ccccn1)c1ccc2nc(-c3ccco3)c(-c3ccco3)nc2c1,–,22.4 µM (active)
COc1ccc(Cc2nc3ccc(C(=O)NCc4ccc(OC)cc4OC)cc3o2)cc1,-5.34%,–
O=C(/C=C/c1ccccc1)c1ccccc1O,-1.13% and 3.47%,–
Cc1ccccc1OCC(=O)NCC(=O)OCC(=O)c1ccc2ccccc2c1,–,5.01 µM (active)
O=C(NCCN1CCN(Cc2ccccc2)CC1)c1cc2c(=O)[nH]c3ccccc3c2s1,-12.6%,–
O=C(NCCCO)C(=O)Nc1c2c(nn1-c1ccc(F)cc1)CSC2,-6.19%,–
COc1cc(-c2noc(-c3ccc(N4CCCC4)c([N+](=O)[O-])c3)n2)cc(OC)c1OC,-7.32%,–
CCOC(=O)c1cc2c(=O)n3ccccc3nc2n(Cc2ccco2)c1=NC(=O)c1ccc(F)cc1,-23.1%,–
CCCCn1c(CCCNC(=O)CC)nc2ccccc21,-2.07%,–
COC(=O)c1ccc(Cn2c(SCC(=O)N(C)c3ccccc3)nc3ccccc32)cc1,-5.82%,–
COc1ccc(OC)c(CNC(=O)Cn2nc(C)c3c(C)n(-c4ccccc4)nc3c2=O)c1,-2.6%,–
Cc1ccccc1CN1CCC(CNC(=O)c2c(C)oc3ncnc(N4CCCCC4)c23)CC1,1.4%,–
